Experimental data taken from publication PMC12701074.

What was measured:
Histone H4 = Histone H4 (UniProt P62805); test: cross-linking mass spectrometry
Histone H1.4 = Histone H1.4 (UniProt P10412); test: cross-link between two proteins; cross-linking mass spectrometry
Protein RCC2 = Protein RCC2 (UniProt Q9P258); test: as above
[1] = molecular target: Beta-actin-like protein 2 (UniProt Q562R1); test: as above
[2] = molecular target: Elongation factor 1-alpha 1 (UniProt P68104); test: as above
Histone H2B type 1-B = Histone H2B type 1-B (UniProt P33778); test: as above
Histone H2B type 1-L = Histone H2B type 1-L (UniProt Q99880); test: as above
[3] = molecular target: Large ribosomal subunit protein eL8 (UniProt P62424); test: as above
Nucleolin = Nucleolin (UniProt P19338); test: as above
Tubulin beta-2B chain = Tubulin beta-2B chain (UniProt Q9BVA1); test: as above
Tubulin beta-3 chain = Tubulin beta-3 chain (UniProt Q13509); test: as above
Tubulin beta-4B chain = Tubulin beta-4B chain (UniProt P68371); test: as above
Tubulin beta-4B chain, sequence (P68371 whole entry): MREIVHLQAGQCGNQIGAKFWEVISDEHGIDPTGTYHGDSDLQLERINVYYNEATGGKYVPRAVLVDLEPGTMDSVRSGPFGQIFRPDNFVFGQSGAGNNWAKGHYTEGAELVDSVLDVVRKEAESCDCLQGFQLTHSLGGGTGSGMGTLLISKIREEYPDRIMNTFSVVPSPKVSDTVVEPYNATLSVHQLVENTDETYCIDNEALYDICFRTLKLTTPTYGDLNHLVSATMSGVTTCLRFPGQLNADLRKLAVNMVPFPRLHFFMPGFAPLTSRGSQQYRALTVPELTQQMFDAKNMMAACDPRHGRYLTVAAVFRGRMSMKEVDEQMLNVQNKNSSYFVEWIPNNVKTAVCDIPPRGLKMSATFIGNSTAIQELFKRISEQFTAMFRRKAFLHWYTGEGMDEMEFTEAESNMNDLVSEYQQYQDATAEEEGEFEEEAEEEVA

Tubulin beta-3 chain, sequence (Q13509 whole entry): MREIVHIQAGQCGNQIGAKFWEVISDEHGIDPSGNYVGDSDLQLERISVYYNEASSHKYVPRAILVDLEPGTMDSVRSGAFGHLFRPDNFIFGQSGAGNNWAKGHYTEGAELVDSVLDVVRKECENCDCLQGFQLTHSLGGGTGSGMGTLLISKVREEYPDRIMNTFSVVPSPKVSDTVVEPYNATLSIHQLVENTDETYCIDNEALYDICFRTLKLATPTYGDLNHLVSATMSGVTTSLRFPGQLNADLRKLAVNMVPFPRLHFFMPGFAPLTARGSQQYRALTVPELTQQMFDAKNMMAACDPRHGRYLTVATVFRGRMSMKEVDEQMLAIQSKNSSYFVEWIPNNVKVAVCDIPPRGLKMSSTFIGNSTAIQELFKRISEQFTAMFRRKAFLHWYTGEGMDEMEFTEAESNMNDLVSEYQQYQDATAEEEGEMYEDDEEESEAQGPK
ATP-dependent RNA helicase A, Q08211, sequence (Q08211 whole entry): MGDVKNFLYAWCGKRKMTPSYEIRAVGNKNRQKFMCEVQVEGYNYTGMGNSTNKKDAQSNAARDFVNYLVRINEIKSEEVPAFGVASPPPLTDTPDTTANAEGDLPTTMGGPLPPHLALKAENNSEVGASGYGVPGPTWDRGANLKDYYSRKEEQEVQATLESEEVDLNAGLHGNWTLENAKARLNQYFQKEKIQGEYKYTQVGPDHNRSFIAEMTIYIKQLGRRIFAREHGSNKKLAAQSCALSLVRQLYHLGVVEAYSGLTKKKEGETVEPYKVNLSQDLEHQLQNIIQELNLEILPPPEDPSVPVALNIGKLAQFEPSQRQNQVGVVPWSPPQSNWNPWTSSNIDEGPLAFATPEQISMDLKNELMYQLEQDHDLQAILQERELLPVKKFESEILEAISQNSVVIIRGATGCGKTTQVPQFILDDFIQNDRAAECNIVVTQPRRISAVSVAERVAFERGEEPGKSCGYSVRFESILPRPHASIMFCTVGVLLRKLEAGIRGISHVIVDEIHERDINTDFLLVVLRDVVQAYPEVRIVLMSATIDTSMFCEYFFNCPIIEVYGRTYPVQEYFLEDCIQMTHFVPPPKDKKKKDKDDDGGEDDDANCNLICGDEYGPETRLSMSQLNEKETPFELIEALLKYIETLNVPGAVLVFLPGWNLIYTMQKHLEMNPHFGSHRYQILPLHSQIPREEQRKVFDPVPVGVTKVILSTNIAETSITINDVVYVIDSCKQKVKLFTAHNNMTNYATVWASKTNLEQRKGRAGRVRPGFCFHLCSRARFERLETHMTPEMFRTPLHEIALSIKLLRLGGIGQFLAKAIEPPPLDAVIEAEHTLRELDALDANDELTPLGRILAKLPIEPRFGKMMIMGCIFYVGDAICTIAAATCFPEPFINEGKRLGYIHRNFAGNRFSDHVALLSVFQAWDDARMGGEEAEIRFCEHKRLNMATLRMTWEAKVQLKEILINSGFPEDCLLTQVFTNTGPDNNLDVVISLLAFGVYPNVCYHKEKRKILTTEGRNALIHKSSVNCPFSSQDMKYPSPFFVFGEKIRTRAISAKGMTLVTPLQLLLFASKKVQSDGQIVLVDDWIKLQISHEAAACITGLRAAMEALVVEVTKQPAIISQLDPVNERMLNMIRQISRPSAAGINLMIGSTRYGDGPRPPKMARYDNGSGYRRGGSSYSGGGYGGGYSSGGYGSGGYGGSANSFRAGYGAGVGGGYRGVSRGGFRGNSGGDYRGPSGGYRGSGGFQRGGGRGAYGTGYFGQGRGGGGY
Glyceraldehyde-3-phosphate dehydrogenase, P04406, sequence (P04406 whole entry): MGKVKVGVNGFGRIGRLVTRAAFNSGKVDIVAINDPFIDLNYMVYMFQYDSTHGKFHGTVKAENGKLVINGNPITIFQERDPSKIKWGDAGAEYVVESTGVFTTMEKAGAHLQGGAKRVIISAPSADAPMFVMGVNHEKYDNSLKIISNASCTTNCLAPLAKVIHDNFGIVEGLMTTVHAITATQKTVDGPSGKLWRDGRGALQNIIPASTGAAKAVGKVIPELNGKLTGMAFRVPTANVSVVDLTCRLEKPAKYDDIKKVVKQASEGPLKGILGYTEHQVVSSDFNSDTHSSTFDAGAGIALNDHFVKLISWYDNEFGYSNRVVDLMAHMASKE
Elongation factor 1-alpha 1, sequence (P68104 whole entry): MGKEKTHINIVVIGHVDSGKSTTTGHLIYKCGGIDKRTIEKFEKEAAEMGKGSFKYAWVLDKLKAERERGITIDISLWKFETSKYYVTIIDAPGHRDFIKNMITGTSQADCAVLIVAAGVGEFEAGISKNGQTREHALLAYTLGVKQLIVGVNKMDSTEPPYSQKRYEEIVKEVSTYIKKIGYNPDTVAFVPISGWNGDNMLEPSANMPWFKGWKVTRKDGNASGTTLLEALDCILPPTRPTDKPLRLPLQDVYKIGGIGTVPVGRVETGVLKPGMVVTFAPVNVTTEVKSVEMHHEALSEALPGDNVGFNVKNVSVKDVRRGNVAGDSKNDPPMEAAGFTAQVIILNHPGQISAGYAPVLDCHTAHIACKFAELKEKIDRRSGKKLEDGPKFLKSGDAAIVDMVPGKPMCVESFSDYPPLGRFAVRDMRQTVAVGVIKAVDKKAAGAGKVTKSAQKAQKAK
Tubulin beta-2B chain, sequence (Q9BVA1 whole entry): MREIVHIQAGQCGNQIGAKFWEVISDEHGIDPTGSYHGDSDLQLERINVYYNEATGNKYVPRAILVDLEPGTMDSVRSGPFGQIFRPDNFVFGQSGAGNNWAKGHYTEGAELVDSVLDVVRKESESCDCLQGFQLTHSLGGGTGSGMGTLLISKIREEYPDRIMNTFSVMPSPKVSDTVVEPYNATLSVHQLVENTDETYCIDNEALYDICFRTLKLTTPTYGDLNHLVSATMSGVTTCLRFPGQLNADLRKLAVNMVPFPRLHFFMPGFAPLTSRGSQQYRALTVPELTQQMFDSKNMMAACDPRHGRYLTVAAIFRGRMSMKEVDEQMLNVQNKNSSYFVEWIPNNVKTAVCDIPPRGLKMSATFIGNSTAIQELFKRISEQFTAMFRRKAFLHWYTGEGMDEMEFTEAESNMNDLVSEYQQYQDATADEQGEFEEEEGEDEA
Nucleolin, sequence (P19338 whole entry): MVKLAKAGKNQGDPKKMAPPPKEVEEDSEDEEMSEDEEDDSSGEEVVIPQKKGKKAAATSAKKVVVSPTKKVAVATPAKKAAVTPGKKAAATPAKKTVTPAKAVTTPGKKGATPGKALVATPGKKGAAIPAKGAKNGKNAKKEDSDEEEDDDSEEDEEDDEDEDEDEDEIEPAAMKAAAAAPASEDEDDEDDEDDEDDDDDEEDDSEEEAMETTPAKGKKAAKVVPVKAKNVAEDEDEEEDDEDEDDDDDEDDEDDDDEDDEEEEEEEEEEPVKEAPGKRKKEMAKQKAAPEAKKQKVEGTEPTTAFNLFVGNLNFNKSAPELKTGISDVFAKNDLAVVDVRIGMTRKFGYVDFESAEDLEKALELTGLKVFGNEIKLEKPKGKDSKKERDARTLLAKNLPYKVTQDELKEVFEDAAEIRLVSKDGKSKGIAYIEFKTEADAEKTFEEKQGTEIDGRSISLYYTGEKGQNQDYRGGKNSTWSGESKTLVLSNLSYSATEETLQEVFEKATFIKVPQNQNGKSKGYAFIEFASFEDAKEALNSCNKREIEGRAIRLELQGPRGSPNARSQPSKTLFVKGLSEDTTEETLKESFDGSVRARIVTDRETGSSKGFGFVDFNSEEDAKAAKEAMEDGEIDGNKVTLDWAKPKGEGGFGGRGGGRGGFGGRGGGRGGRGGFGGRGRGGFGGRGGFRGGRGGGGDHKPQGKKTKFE
Beta-actin-like protein 2, sequence (Q562R1 whole entry): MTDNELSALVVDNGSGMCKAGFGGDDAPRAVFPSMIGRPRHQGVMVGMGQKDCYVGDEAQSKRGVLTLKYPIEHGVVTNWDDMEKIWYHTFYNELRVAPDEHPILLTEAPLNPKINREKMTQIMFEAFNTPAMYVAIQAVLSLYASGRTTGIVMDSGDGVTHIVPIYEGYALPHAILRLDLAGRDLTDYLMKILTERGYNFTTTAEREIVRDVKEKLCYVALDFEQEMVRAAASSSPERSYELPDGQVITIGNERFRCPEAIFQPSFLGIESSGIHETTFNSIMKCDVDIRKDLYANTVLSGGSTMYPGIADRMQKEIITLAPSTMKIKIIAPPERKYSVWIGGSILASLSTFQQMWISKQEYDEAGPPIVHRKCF
Protein RCC2, sequence (Q9P258 whole entry): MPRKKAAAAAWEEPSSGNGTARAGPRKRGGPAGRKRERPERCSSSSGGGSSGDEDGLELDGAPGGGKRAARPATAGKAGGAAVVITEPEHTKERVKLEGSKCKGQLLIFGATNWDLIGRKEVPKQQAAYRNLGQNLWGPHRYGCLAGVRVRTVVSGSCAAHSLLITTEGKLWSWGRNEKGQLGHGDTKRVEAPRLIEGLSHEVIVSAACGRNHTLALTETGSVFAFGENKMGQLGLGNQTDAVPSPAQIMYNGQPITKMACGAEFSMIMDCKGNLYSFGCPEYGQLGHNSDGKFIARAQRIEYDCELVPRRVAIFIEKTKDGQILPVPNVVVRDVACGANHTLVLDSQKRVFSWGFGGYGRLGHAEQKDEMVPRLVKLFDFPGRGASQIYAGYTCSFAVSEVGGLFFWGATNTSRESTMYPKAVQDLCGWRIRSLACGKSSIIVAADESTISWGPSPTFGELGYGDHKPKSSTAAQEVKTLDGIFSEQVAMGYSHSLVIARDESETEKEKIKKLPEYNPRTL

## High mobility group protein B1, P09429
Histone H4
  listed as a hit: yes
Histone H1.4
  listed as a hit: yes
Protein RCC2
  listed as a hit: yes

## Destrin, P60981
[1]
  listed as a hit: yes

## Fructose-bisphosphate aldolase A, P04075
[2]
  listed as a hit: yes
Histone H2B type 1-B
  listed as a hit: yes

## Heterogeneous nuclear ribonucleoprotein D-like, O14979
Histone H2B type 1-L
  listed as a hit: yes

## ATP-dependent RNA helicase A, Q08211
Histone H2B type 1-L
  listed as a hit: yes

## Histone H1.3, P16402
[3]
  listed as a hit: yes

## Macrophage migration inhibitory factor, P14174
Nucleolin
  listed as a hit: yes

## Tubulin beta-4B chain, P68371
Tubulin beta-2B chain
  listed as a hit: yes
Tubulin beta-3 chain
  listed as a hit: yes

## Tubulin beta chain, P07437
Tubulin beta-4B chain
  listed as a hit: yes

## Glyceraldehyde-3-phosphate dehydrogenase, P04406
Tubulin beta-4B chain
  listed as a hit: yes
